Screening results deposited in PubChem BioAssay by The Scripps Research Institute Molecular Screening Center.
DAX1 inh-1 – inhibits human nuclear receptor DAX1; inhibition, % at 6.75 µM; P51843; HEK293 Gal4-DAX1 luciferase reporter, luminescence; actives 0.99% (n = 340,000);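 active = inhibition above the mean over all tested compounds plus 3 SD, cut at about 4.2% in these data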;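 also: 0% = DAX1-transfected cells with DMSO and 100% = empty-vector control cells with DMSO; inhibition shows as a rise in luminescence from relieved DAX1 repression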
DAX1 inh-2 – DAX1 (NR0B1) inhibition, primary screen; AID 652010; HEK293T StAR-luciferase reporter, SF-1/DAX-1 repression relief; inhibition, % at 6.8 µM; actives 1.1% (n = 370,000);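 active = inhibition above the mean over all tested compounds plus 3 SD, cut at about 3.6% in these data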;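 also: 0% = DAX-1 cells with DMSO and 100% = cells lacking DAX-1 with DMSO; higher inhibition means more luminescence from relief of DAX-1 repression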
hcDAF12 agonist – activators of H. contortus DAF-12 nuclear receptor. HEK293 hcDAF-12 lit1-tk-luc reporter, luminescence; 0% DMSO, 100% Δ7-dafachronic acid. activation, % at 6.8 µM. actives 1.4% (n = 370,000). AID 652067;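 active = activation above the mean of all tested compounds plus 3 SD, cut at about 5.5% in these data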;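 also: 100% = response to 3 µM Δ7-dafachronic acid high control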
ssDAF-12 act – S. stercoralis DAF-12 activation, primary screen. HEK293 ssDAF-12/GRIP1 lit1-tk-luc reporter, luminescence; % of 3 µM dafachronic acid response. AID 652126. actives 1% (n = 370,000). activation, % at 6.8 µM;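 active = activation above the mean over all tested compounds plus 3 SD, cut at about 0.9% in these data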;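 also: 0% = DMSO-only wells and 100% = 3 µM delta7-dafachronic acid wells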
hgDAF12 agonist – hgDAF-12 agonism, primary luciferase screen; AID 687014; activation, % at 6.8 µM; HEK293 GAL4-hgDAF12 UAS-luciferase reporter, agonist luminescence; normalized to butyrate control; actives 1.8% (n = 370,000);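 active = activation above a cutoff set at the mean of all screened compounds plus 3 SD, cut at about 10% in these data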;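 also: 0% = DMSO wells and 100% = sodium butyrate wells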
LXR ag – counter-screen for hcDAF-12 agonists: agonists of human LXR-beta. shares compounds with hcDAF12 agonist. HEK293 Gal4-LXR tk-luc reporter, luminescence, 24 h; normalized: DMSO 0%, positive control 100%. activation, % at 6.8 µM. 3,400 tested, under 10 active. AID 743027;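 active = mean percent activation of the reporter above a cutoff set as the average over tested compounds plus their standard deviation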
Target sequence (P55055 whole entry, looked up, the tested form may be a part): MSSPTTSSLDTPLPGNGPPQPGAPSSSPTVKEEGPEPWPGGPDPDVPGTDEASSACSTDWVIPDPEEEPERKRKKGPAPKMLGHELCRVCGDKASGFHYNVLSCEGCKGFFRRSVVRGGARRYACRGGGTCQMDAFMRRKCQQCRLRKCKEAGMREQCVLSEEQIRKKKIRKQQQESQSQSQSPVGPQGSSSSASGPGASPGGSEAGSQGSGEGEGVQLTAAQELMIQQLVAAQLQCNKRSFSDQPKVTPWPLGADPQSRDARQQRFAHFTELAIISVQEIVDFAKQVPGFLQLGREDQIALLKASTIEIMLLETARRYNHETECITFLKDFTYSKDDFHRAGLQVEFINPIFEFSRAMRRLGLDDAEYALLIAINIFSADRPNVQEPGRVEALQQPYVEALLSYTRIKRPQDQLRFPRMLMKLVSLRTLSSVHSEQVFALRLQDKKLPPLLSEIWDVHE
hcDAF12 ag – hcDAF-12 agonism, confirmation assay. shares compounds with hcDAF12 agonist. HEK293 hcDAF-12 lit1-tk-luc reporter, luminescence; % of Δ7-dafachronic acid response. activation, % at 6.8 µM. actives 61% (n = 3,400). AID 743032;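 active = mean activation across triplicate tests above the threshold derived from the earlier primary screen, cut at about 5.5% in these data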;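 also: 0% = DMSO only wells and 100% = 3 µM Δ7-dafachronic acid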
hgDAF12 conf – hgDAF-12 agonism, confirmation assay | shares compounds with hgDAF12 agonist | HEK293 GAL4-hgDAF12 luciferase reporter, agonist mode; percent of butyrate response | activation, % at 6.8 µM | actives 80% (n = 3,300);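 active = mean activation over triplicate wells above the hit cutoff derived from the earlier primary screen, cut at about 11% in these data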;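 also: 0% = DMSO low control and 100% = 2 mM sodium butyrate high control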
LXR ag 2 – LXR-beta agonism as DAF-12 counter-screen; shares compounds with hgDAF12 agonist; HEK293 Gal4-LXR luciferase reporter, 24 h; activation, % at 6.8 µM; AID 743051; 3,300 tested, under 10 active;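 active = mean activation of the triplicate above a set limit carried over from the primary screen, none filed active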
* marks the source's active call; other numbers are inactive results; · = not tested or not shown. Only some compounds are listed: those with a hit (about 4.1% of all), similar ones and a draw of the others.

SMILES	DAX1 inh-1	DAX1 inh-2	hcDAF12 agonist	ssDAF-12 act	hgDAF12 agonist	hgDAF12 conf	LXR ag 2	others
COc1ccc(C)cc1NC(=O)N1CCC2(CC1)OCCO2	0	0	0	-1	-2	·	·
Cc1ccc(-c2nc3ccc(Cl)cc3n2OC(=O)N(C)C)cc1	1	2	5	0	14*	12*	1
NC(Cc1nc2ccccc2[nH]1)c1ccc(Cl)cc1 (configuration not stated)	3	3	5	1	14*	15*	0
COC(=O)[C@@]1(Sc2ccc(C)cc2)CC(=O)N(P(=O)(OC)OC)[C@@H]1c1ccccc1	·	0	1	-1	-1	·	·
COC(/C(C)=C/C=C/C(C)=C/c1coc(C)n1)C(C)C1CC(O)C2(C)OC2C=CC(C)C2CC(CC(=O)O2)CC2OC2C(=O)O1 (configuration not stated)	-2	0	1	-1	2	·	·
N#CCC[C@H]1CC[C@]2(CCCN(Cc3ccccn3)C2)O1	·	0	1	-1	-3	·	·
Clc1ccc2sc(C3CCNCC3)nc2c1	2	1	2	0	16*	8	0
COc1ccc(C(C)=O)cc1CC(C(=O)c1ccc(Br)cc1)N(C)C (configuration not stated)	0	0	0	-1	14*	0	0
CC(=NCCc1ccccc1)c1c(O)n(C)c(=O)n(C)c1=O	4	0	-1	-1	-2	·	·
C1CC2NCCC3NCCC(N1)N32 (configuration not stated)	1	0	0	-1	0	·	·
